The list is not random: actives were taken first. Their share in the collection is about 18%.
TDP1 cell noCPT – qHTS for Inhibitors of human tyrosyl-DNA phosphodiesterase 1 (TDP1): qHTS in cells in absence of CPT | DT40 Tdp1-/- hTDP1 cells, no CPT, ATP luminescence, 48 h | Potency, µM (doses to about 46.2 µM), for the others: at the top dose activity change, negative = growth inhibition, hits mostly inhibitors | actives 15% (n = 420,000) | AID 686978, 2013; note: potency is the fitted concentration of half-maximal effect; nearly all actives have a fitted effect of over 55% in size
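DT40 Tdp1-/-;hTDP1 cells, no CPT (DMSO vehicle only), 400 cells/well; compounds pin-transferred; ≥48 hr, 37 °C; CellTiter-Glo 30 min RT dark, luminescence read.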
VP16 counter – VP16 counterscreen qHTS for inhibitors of ROR gamma transcriptional activity; Drosophila S2 Gal4-VP16 UAS-luciferase, luminescence, 20 h; actives 3.5% (n = 310,000); Potency, µM (top dose mostly 53.6 µM), for the others: at the top dose activity, negative = inhibition, actives largely listed as inhibitors;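 note: Gal4-VP16 expression switched on by copper sulfate through the metallothionein promoter; potency is the fitted concentration of half-maximal effect; nearly all actives have a fitted effect of over 50% in size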
DT40 TDP1 CPT – qHTS for Inhibitors of human tyrosyl-DNA phosphodiesterase 1 (TDP1): qHTS in cells in presence of CPT; chicken DT40 Tdp1-/-;hTDP1 cells + 20 nM CPT, ATP luminescence, 48 h; Potency, µM (titrated, usually from 46.2 µM), inactives show top-dose activity change, negative = growth inhibition, hits mostly inhibitors; actives 12% (n = 420,000); note: potency is the fitted concentration of half-maximal effect; nearly all actives have a fitted effect of over 55% in size
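Chicken DT40 Tdp1-/- cells stably complemented with human TDP1 were seeded at 400 cells/well in medium containing 20 nM camptothecin, exposed to pin-transferred compounds, and grown at 37 °C for at least 48 hr. Viability was read as ATP luminescence.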
IL-1B inflam inh – qHTS for Inhibitors of Inflammasome Signaling: IL-1-beta AlphaLISA Primary Screen; THP-1 LPS/ATP IL-1B secretion, AlphaLISA, 16 h; hits give low values; activity change, % at 57.5 µM; actives 4.7% (n = 360,000); AID 743279, 2014; in the data active = activity change below about -50%; inconclusive = mostly about -30% to -49%
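Secreted IL-1B measured by AlphaLISA bead assay after 16 h compound exposure of THP-1 cells; compounds (final up to 57.5 uM) added 1 h before LPS (250 ng/mL) and ATP (1.25 mM) stimulation; lower signal means less secretion.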
LDHA inh – qHTS assay for inhibitors of human lactate dehydrogenase | L-lactate dehydrogenase A chain (Homo sapiens), P00338 | purified LDHA, NADH/diaphorase-resazurin fluorescence; hits give low values | actives 0.15% (n = 480,000) | activity change, % (values are at about 110 or 230 µM) | AID 1347041, 2019; in the data active = activity change below about -30%; inconclusive = mostly about -25% to -30%;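 note: plate controls were DMSO wells for no effect and wells without enzyme for full effect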
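LDH5 2 nM; NADH 0.06 mM, pyruvate 0.2 mM; 200 mM Tris pH 7.4, EDTA, Tween-20; 5 min RT. Detection: diaphorase 0.133 mg/mL + resazurin 37 µM, fluorescence ex540/em590 at 0 and 20 min; normalized to enzyme-free and DMSO wells.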
RORgamma inh – qHTS for inhibitors of ROR gamma transcriptional activity; Nuclear receptor ROR-gamma (Mus musculus), P51450; Drosophila S2 Gal4-RORgamma UAS-luciferase reporter, 20 h; Potency, µM (series often up to 53.6 µM), for the others: top-dose activity change, negative = inhibition, hits mostly inhibitors; actives 5.4% (n = 310,000); AID 2551, 2010; note: potency is the fitted concentration of half-maximal effect; nearly all actives have a fitted effect of over 60% in size
Target sequence (P51450 whole entry, looked up, the tested form may be a part): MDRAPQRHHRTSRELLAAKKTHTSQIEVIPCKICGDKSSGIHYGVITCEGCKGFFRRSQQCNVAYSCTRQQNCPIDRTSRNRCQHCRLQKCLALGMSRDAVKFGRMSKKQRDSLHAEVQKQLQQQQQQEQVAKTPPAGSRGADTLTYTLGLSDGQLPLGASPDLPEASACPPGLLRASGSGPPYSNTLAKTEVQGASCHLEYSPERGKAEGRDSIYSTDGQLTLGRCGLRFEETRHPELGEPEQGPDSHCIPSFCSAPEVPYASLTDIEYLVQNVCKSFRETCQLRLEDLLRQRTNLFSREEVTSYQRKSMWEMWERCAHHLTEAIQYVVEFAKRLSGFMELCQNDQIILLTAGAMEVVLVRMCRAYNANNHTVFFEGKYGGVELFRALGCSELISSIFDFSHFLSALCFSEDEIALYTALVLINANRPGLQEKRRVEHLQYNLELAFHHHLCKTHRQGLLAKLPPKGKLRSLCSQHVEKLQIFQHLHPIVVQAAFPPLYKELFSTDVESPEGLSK
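ROR gamma transcriptional activity was tracked as Gal4-UAS luciferase output in stably transfected Drosophila Schneider cells, with compound added 1 hr before 700 uM copper sulfate induction and a 20 hr ambient-temperature incubation.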
* marks the source's active call; other numbers are inactive results; ? = inconclusive; . = not tested or not shown; [ ] = dose if it differs, or a comment. Unless noted, calls come from the whole dose curve; as a rule, active = well fitted curve in the direction sought with a large enough effect; inconclusive = small, poorly fitted or top-dose-only effect, or another doubt; inactive = no such curve, though single readings can be large; an effect the other way counts as inactive or inconclusive. Unless noted, % is set by controls: 0 for no effect and ±100 for the full control effect.

SMILES | TDP1 cell noCPT | VP16 counter | DT40 TDP1 CPT | IL-1B inflam inh | LDHA inh | RORgamma inh
N=c1n(CC(=O)c2cccs2)c2ccccc2n1Cc1ccccc1 | 16µM* | -23% | 16µM* | -7 | -8 | -10%
Cc1nc(C)c(C(=O)NCCC(c2ccccc2)c2ccccc2)o1 | 12µM* | -3% | ? | 30 | -6 | ?
Cn1c(=O)cc(OCCCC(=O)NCc2ccc(F)cc2Cl)c2ccccc21 | ? | 0% | -26% | -7 | -4 | ?
Brc1ccc(-c2cn3ccccc3n2)s1 | 23µM* | ? | 7.3µM* | 4 | 0 | ?
CSc1ncccc1C(=O)N(C)CC(=O)Nc1ccc(Cl)c(C(F)(F)F)c1 | ? | -8% | ? | -2 | -2 | 0%
O=C(NC(=S)Nc1c(Cl)cc(Cl)cc1Cl)c1ccccc1 | 9.2µM* | . | 23µM* | -1 | -9 | .
O=S(=O)(c1ccc(F)cc1)N1CCN(Cc2coc(-c3cccs3)n2)CC1 | . | . | . | . | -1 | .
CCCc1ccc2oc(C(=O)NCCCN3CCOCC3)c(C)c2c1 | ? | -2% | ? | -20 | 0 | 12%
COc1ccc(/C=C/c2ccc3cccc([N+](=O)[O-])c3n2)cc1OC | . | . | . | . | -2 | .
CC(C)(C)OC(=O)N1CCC[C@H]1c1nnc(SCc2ccc(Cl)cc2Cl)o1 | 15µM* | 17% | ? | ? | 5 | 33%
O=C(c1cc(COc2ccc(F)cc2Cl)on1)N1CCC(c2ccncc2)CC1 | 6.5µM* | 7.1µM* | 6.5µM* | ? | -3 | 11µM*
CC(=O)c1ccc(C(=O)N2CCc3c(cnc(C)c3CNC(=O)c3ccc4c(c3)OCO4)C2)s1 | -29% | . | 1%[9.04 µM] | . | . | .
CC(=O)Nc1ccc(C2=CC(=O)CC(C)(C)C2)cc1 | -26% | . | ? | -15 | -4 | .
CC1CCCC(NC(=O)C2CCN(S(=O)(=O)N3CCCCCC3)CC2)C1C (configuration not stated) | 23µM* | -3% | ? | -4 | -2 | ?
CC1CCC/C(=C\Nc2ccc(O)cc2)C1=O (configuration not stated) | ? | -3% | 21µM* | ? | 22 | -3%
COc1ccc(-c2cn[nH]c2-c2ccc(OCc3ccc([N+](=O)[O-])cc3)cc2O)cc1 | 16µM* | 2µM* | ? | -56* | -6 | 2.8µM*
COCCNCCCOc1ccc(Br)cc1Cl | ? | -6% | ? | ? | -15 | -4%
COc1ccc(/C=C\c2onc(C)c2S(=O)(=O)N2CCC(C(=O)Nc3cccc(OC)c3)CC2)cc1 | 16µM* | . | 15µM* | . | -3 | .
Cc1cc(/C=C2/C(=O)NN(c3ccccc3)C2=O)c(C)n1-c1ccc(O)cc1 | 18µM* | 4µM* | ? | -29 | -2 | 14µM*
O=C(N/N=C/c1cn(-c2ccccc2)nc1-c1cccnc1)c1ccccc1 | 23µM* | -2% | 23µM* | ? | 0 | 5.6µM*
COc1ccc(C(=O)Nc2oc3c(C)cccc3c(=O)c2-c2cc(OC)c(OC)c(OC)c2)cc1 | . | . | . | . | -1 | .
Cc1cc(C)c(NC(=O)CN(C)CC(=O)NC(=O)NCc2ccccc2)c(C)c1 | . | . | . | . | -2 | .
CCCCCCC[n+]1c(/C=C/c2ccc(N(C)C)cc2)sc2ccccc21 | 0.28µM* | . | 0.16µM* | . | -2 | .
COc1ccccc1OCC(=O)Sc1ccc(Cl)cc1 | . | . | . | . | -2 | .
CCCCCCCCCCS(=O)CCO (configuration not stated) | . | . | . | . | 9 | .
SMILES | TDP1 cell noCPT | VP16 counter | DT40 TDP1 CPT | IL-1B inflam inh | LDHA inh | RORgamma inh
NC(=O)c1nn(CC(=O)N2CCN(CC(=O)N3CCCCCC3)CC2)c(=O)c2ccccc12 | . | . | . | . | 9 | .
Cc1ccc(-c2cnc(CCC(=O)Nc3nc4ccccc4s3)o2)cc1C | . | . | . | . | -7 | .
CCn1c(O)c(/C=C2\C=NN=C2c2ccccc2)sc1=S | ? | 1% | -5% | ? | -2 | -10%
CC(=O)CCC(=O)N1CCCC(CNC(=O)c2ccc(-c3ccccc3)cc2)C1 (configuration not stated) | ? | -10% | ? | -16 | 0 | 24%
CC1CC(=O)c2c(cc3c(-c4c(O)cc(O)c5c(O)c6c(cc45)OC(C)CC6=O)c(O)cc(O)c3c2O)O1 (configuration not stated) | 1.3µM* | 13µM* | 1µM* | 3 | 4 | 5µM*
CC(C)CSc1nc2c(c(=O)n(C)c(=O)n2C)n1C/C=C/c1ccccc1 | . | . | . | . | 1 | .
CC(C)Nc1nc(-c2ccccn2)nc(-c2ccccc2)c1C#N | ? | ? | ? | -5 | -6 | 2.5µM*
COc1cc(C)ccc1OCCOCCOc1cccc2ccc(C)nc12 | 16µM* | -8%[10 µM] | 16µM* | 27 | -18 | -25%
CS(=O)(=O)c1ccc(F)c(NC(=O)CCCc2cccs2)c1 | . | . | . | . | -17 | .
CCC(=O)c1ccc(OCC(O)CN2CCN(S(=O)(=O)c3ccc(NC(C)=O)cc3)CC2)cc1 (configuration not stated) | -15% | 2% | -26% | -11 | -12 | 45%
O=C(CCn1ccc2ccccc21)NC12CC3CC(CC(C3)C1)C2 | . | . | . | . | 0 | .
CC1(C)CCc2cc(O)ccc2O1 | -4% | . | 0% | . | 8 | .
O=C(CN1C(=O)/C(=C/c2ccc(F)cc2)SC1=S)N1CCN(CCc2ccccn2)CC1 | 2.3µM* | ? | 6.5µM* | -7 | -3 | -17%
O=C(c1ccco1)N1CCN(c2ncnc3c2[nH]c2ccccc23)CC1 | . | -26% | . | . | . | ?

Compound activity (PubChem)
